Among the data in the supplement of paper PMC8371130 are relative cell viability values, retold here.

Where a name gives a salt, the structure may show the parent alone.

One test relates to HL-1. In words: relative cell viability (CellTiter-Glo) vs DMSO control (% of DMSO control); higher = more viable cells. The settings on record: oxygen condition: normoxia 72 h; 1000 nM. Summed up:
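HL-1 mouse atrial cardiomyocytes were plated in 384-well plates at 1000 cells per well together with compounds at 40, 200, 1000 or 5000 nM in 0.01% DMSO. One day later, cells went to a hypoxic workstation (1% O2) for 48 h, then were reoxygenated for 24 h in a normal incubator, or stayed in normoxia for the same time. Cell viability was read by CellTiter-Glo luminescence and normalised to vehicle-treated control cells.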
`CO[C@H]1C[C@@H]2CC[C@@H](C)[C@@](O)(O2)C(=O)C(=O)N2CCCC[C@H]2C(=O)O[C@H]([C@H](C)C[C@@H]2CC[C@@H](OC(=O)C(C)(CO)CO)[C@H](OC)C2)CC(=O)[C@H](C)/C=C(\C)[C@@H](O)[C@@H](OC)C(=O)[C@H](C)C[C@H](C)/C=C/C=C/C=C/1C` [Temsirolimus] had a relative cell viability of 81.1. Still for that read-out and setting: for `Cc1[nH]c(=O)c(C#N)cc1-c1ccncc1` [Milrinone] the value was 99.1; for `C=CC[N+]1([C@H]2C[C@H]3[C@@H]4CC[C@H]5C[C@H](O)[C@@H](N6CCOCC6)C[C@]5(C)[C@H]4CC[C@]3(C)[C@H]2OC(C)=O)CCCC1` [Rocuronium bromide], 104. Same read-out and setting: for `CCOc1ccc2ccccc2c1C(=O)N[C@@H]1C(=O)N2[C@@H]1SC(C)(C)[C@@H]2C(=O)O` [nafcillin sodium monohydrate] the value was 103; for `CCOC(=O)[C@H](CCc1ccccc1)N[C@@H](C)C(=O)N1CCC[C@H]1C(=O)O` [Enalapril maleate], 99.2; for `COc1cccc2c1C(=O)c1c(O)c3c(c(O)c1C2=O)C[C@@](O)(C(=O)CO)C[C@@H]3O[C@H]1C[C@H](N)[C@@H](O)[C@H](C)O1` [Epirubicin Hydrochloride], 91.7. Same read-out and setting: to `CC1=C(/C=C/C(C)=C/C=C/C(C)=C\C(=O)O)C(C)(C)CCC1` [Isotretinoin] belongs 107; to `Nc1c2c(nc3ccccc13)CCCC2` [Tacrine HCl], 70.4; to `O=P(O)(O)C(O)(Cn1ccnc1)P(=O)(O)O` [Zoledronic Acid], 102.

In turn, `O=C(c1ccc(OCCN2CCCCC2)cc1)c1c(-c2ccc(O)cc2)sc2cc(O)ccc12` [Evista] gave a relative cell viability of 109. On the same count and under the same terms, for `CCCN(CCC)S(=O)(=O)c1ccc(C(=O)O)cc1` [Probenecid] the value was 109; for `CS(=O)(=O)c1ccc(C2=C(c3ccccc3)C(=O)OC2)cc1` [Rofecoxib], 107. Same read-out and setting: to `CN(C)c1nc(N(C)C)nc(N(C)C)n1` [Altretamine] belongs 108; to `Cc1cccc(C)c1OCC(C)N` (configuration not stated) [Mexiletine HCl], 107; to `CCNC(=O)CCC/C=C\C[C@@H]1[C@@H](/C=C/[C@@H](O)CCc2ccccc2)[C@H](O)C[C@@H]1O` [Bimatoprost], 105. Molecule `C[C@]12CC[C@@H]3c4ccc(O)cc4C[C@@H](CCCCCCCCC[S+]([O-])CCCC(F)(F)C(F)(F)F)[C@H]3[C@@H]1CC[C@@H]2O` (some centres not stated) [Fulvestrant] gave a relative cell viability of 122. Same read-out and setting: for `CCc1c2c(nc3ccc(OC(=O)N4CCC(N5CCCCC5)CC4)cc13)-c1cc3c(c(=O)n1C2)COC(=O)[C@]3(O)CC` [Irinotecan HCl Trihydrate] the value was 62.5. Same read-out and setting: for `Cc1cn(-c2cc(NC(=O)c3ccc(C)c(Nc4nccc(-c5cccnc5)n4)c3)cc(C(F)(F)F)c2)cn1` [Nilotinib] the value was 104.

Still in this test, the particulars now being: oxygen condition: normoxia 72 h; 5000 nM.
`CCOc1nc2cccc(C(=O)OC(C)OC(=O)OC3CCCCC3)c2n1Cc1ccc(-c2ccccc2-c2nn[nH]n2)cc1` (configuration not stated) [Candesartan cilexetil]: the relative cell viability was found to be 4.11. On the same count and under the same terms, to `Nc1cc(N2CCCCC2)nc(N)[n+]1[O-]` [Minoxidil] belongs 111; to `Cc1ccc(NC(=O)c2ccc(CN3CCN(C)CC3)cc2)cc1Nc1nccc(-c2cccnc2)n1` [Imatinib Mesylate], 117. Still for that read-out and setting: for `OCCN(CCO)c1nc(N2CCCCC2)c2nc(N(CCO)CCO)nc(N3CCCCC3)c2n1` [Dipyridamole] the value was 113. The same measure, in the same setting: to `Nc1ccn([C@@H]2O[C@H](CO)[C@@H](O)C2(F)F)c(=O)n1` [Gemcitabine HCl] belongs 3.39. In turn, `CCCCCCNC(=O)n1cc(F)c(=O)[nH]c1=O` [Carmofur] gave a relative cell viability of 15.1. Still for that read-out and setting: to `CC(S)C(=O)NCC(=O)O` (configuration not stated) [Tiopronin] belongs 103; to `COc1cc(C(C)=O)ccc1OCCCN1CCC(c2noc3cc(F)ccc23)CC1` [Iloperidone], 109; to `CCN1CCC[C@H]1CNC(=O)c1cc(S(N)(=O)=O)ccc1OC` [Levosulpiride], 116. In turn, `NS(=O)(=O)Cc1noc2ccccc12` [Zonisamide] gave a relative cell viability of 103.

As for `Cc1nc2n(c(=O)c1CCN1CCC(c3noc4cc(F)ccc34)CC1)CCCC2` [Risperidone], the relative cell viability worked out at 114. `Cc1c(OCC(F)(F)F)ccnc1C[S@@+]([O-])c1nc2ccccc2[nH]1` [Dexlansoprazole] came in with a relative cell viability of 91.9. The same measure, in the same setting: to `Cc1cc(N)c2ccccc2[n+]1CCCCCCCCCC[n+]1c(C)cc(N)c2ccccc21` [Dequalinium chloride] belongs 101; to `COc1cc2c(cc1OC)CC(=O)N(CCCN(C)C[C@H]1Cc3cc(OC)c(OC)cc31)CC2` [Ivabradine HCl], 106.

In turn, `CC(C)(Sc1cc(C(C)(C)C)c(O)c(C(C)(C)C)c1)Sc1cc(C(C)(C)C)c(O)c(C(C)(C)C)c1` [Probucol] had a relative cell viability of 112. Molecule `COc1cc([C@@H]2c3cc4c(cc3[C@@H](O[C@@H]3O[C@@H]5CO[C@@H](C)O[C@H]5[C@H](O)[C@H]3O)[C@H]3COC(=O)[C@H]23)OCO4)cc(OC)c1O` [Etoposide] came in with a relative cell viability of 13.9. Same read-out and setting: for `Cc1ccc(C(=O)c2cc(O)c(O)c([N+](=O)[O-])c2)cc1` [Tolcapone] the value was 113; for `CC[C@]1(O)C[C@@H]2CN(CCc3c([nH]c4ccccc34)[C@@](C(=O)OC)(c3cc4c(cc3OC)N(C)[C@H]3[C@@](O)(C(=O)OC)[C@H](OC(C)=O)[C@]5(CC)C=CCN6CC[C@]43[C@@H]65)C2)C1` [Vinblastine], 35.9. The same measure, in the same setting: for `CN1CCC(=C2c3ccccc3CC(=O)c3sccc32)CC1` [Ketotifen fumarate] the value was 106. The same measure, in the same setting: to `CN(C)CC/C=C1/c2ccccc2COc2ccc(CC(=O)O)cc21` [Olopatadine hydrochloride] belongs 102; to `CCC[C@@H]1C[C@@H](C(=O)N[C@@H]([C@H]2O[C@H](SC)[C@H](O)[C@@H](O)[C@H]2O)[C@@H](C)O)N(C)C1` [Lincomycin hydrochloride], 97. In the case of `CO[C@H]1C[C@@H]2CC[C@@H](C)[C@@](O)(O2)C(=O)C(=O)N2CCCC[C@H]2C(=O)O[C@H]([C@H](C)C[C@@H]2CC[C@@H](OC(=O)C(C)(CO)CO)[C@H](OC)C2)CC(=O)[C@H](C)/C=C(\C)[C@@H](O)[C@@H](OC)C(=O)[C@H](C)C[C@H](C)/C=C/C=C/C=C/1C` [Temsirolimus], the relative cell viability was determined as 44.

In turn, `Cc1[nH]c(=O)c(C#N)cc1-c1ccncc1` [Milrinone] came in with a relative cell viability of 113. On the same count and under the same terms, for `C=CC[N+]1([C@H]2C[C@H]3[C@@H]4CC[C@H]5C[C@H](O)[C@@H](N6CCOCC6)C[C@]5(C)[C@H]4CC[C@]3(C)[C@H]2OC(C)=O)CCCC1` [Rocuronium bromide] the value was 107. Still for that read-out and setting: to `CCOc1ccc2ccccc2c1C(=O)N[C@@H]1C(=O)N2[C@@H]1SC(C)(C)[C@@H]2C(=O)O` [nafcillin sodium monohydrate] belongs 107; to `CCOC(=O)[C@H](CCc1ccccc1)N[C@@H](C)C(=O)N1CCC[C@H]1C(=O)O` [Enalapril maleate], 99. Still for that read-out and setting: to `COc1cccc2c1C(=O)c1c(O)c3c(c(O)c1C2=O)C[C@@](O)(C(=O)CO)C[C@@H]3O[C@H]1C[C@H](N)[C@@H](O)[C@H](C)O1` [Epirubicin Hydrochloride] belongs 96.4; to `CC1=C(/C=C/C(C)=C/C=C/C(C)=C\C(=O)O)C(C)(C)CCC1` [Isotretinoin], 112. `Nc1c2c(nc3ccccc13)CCCC2` [Tacrine HCl] returned a relative cell viability of 26.4. The same measure, in the same setting: to `O=P(O)(O)C(O)(Cn1ccnc1)P(=O)(O)O` [Zoledronic Acid] belongs 109; to `O=C(c1ccc(OCCN2CCCCC2)cc1)c1c(-c2ccc(O)cc2)sc2cc(O)ccc12` [Evista], 68.7; to `CCCN(CCC)S(=O)(=O)c1ccc(C(=O)O)cc1` [Probenecid], 115. The molecule `CS(=O)(=O)c1ccc(C2=C(c3ccccc3)C(=O)OC2)cc1` [Rofecoxib] had a relative cell viability of 109.

In turn, `CN(C)c1nc(N(C)C)nc(N(C)C)n1` [Altretamine] yielded a relative cell viability of 122. Still for that read-out and setting: to `Cc1cccc(C)c1OCC(C)N` (configuration not stated) [Mexiletine HCl] belongs 123; to `CCNC(=O)CCC/C=C\C[C@@H]1[C@@H](/C=C/[C@@H](O)CCc2ccccc2)[C@H](O)C[C@@H]1O` [Bimatoprost], 107; to `C[C@]12CC[C@@H]3c4ccc(O)cc4C[C@@H](CCCCCCCCC[S+]([O-])CCCC(F)(F)C(F)(F)F)[C@H]3[C@@H]1CC[C@@H]2O` (some centres not stated) [Fulvestrant], 135.

The molecule `CCc1c2c(nc3ccc(OC(=O)N4CCC(N5CCCCC5)CC4)cc13)-c1cc3c(c(=O)n1C2)COC(=O)[C@]3(O)CC` [Irinotecan HCl Trihydrate] registered a relative cell viability of 40.2.

Turning to `Cc1cn(-c2cc(NC(=O)c3ccc(C)c(Nc4nccc(-c5cccnc5)n4)c3)cc(C(F)(F)F)c2)cn1` [Nilotinib], the relative cell viability worked out at 108.
